# Reference: ChEMBL document CHEMBL1157539, “Thousands of chemical starting points for antimalarial lead identification” (Nature, 2010)
# Tested on: Plasmodium falciparum
# Assay: GSK_TCMDC: Inhibition of Plasmodium falciparum Dd2 in whole red blood cells, using parasite LDH activity as an index of growth. Test compounds present at 2uM
# Assay type: functional
row,SMILES,Inhibition [%]
1,CN1CCCC(CN2CCN(Cc3cccc(-c4ccc(-c5nc6cc(F)ccc6[nH]5)cc4)c3)CC2)C1.O=C(O)C(F)(F)F (stereo not given),100
2,COc1cc(NC(=O)Nc2ccc(Br)cc2C(=O)Nc2ccc(Br)cc2)cc(OC)c1OC,98
3,O=C(Nc1cccc(CN2CCCN(Cc3ncc[nH]3)CC2)c1)c1ccc2ccccc2c1.O=C(O)C(F)(F)F,2
4,Cc1ccccc1Nc1cc(Nc2ccccc2C)c2ccccc2n1,93
5,CC(C)N1CCN(CCCCNc2c3ccccc3nc3ccccc23)CC1.Cl,0

# Tested on: HepG2
# Assay: GSK_TCMDC: Percent inhibition of human HepG2 cell line. Test compounds present at 10uM.
# Assay type: functional
row,SMILES,Inhibition [%]
1,CCc1c(C(=O)NC2CCC(N3CCC(c4ccccc4OC)CC3)CC2)[nH]c2ccc(OC)cc12 (stereo not given),43
2,CCC(C)NS(=O)(=O)c1ccc2nc(Nc3ccc(C)c(Cl)c3)n(C3CCCCC3)c2c1 (stereo not given),0
3,Cc1nc2c(s1)c(=O)cc(CCc1cccc(F)c1F)n2CC(=O)N(Cc1ccc(-c2ccc(C(F)(F)F)cc2)cc1)C1CCN(C(C)C)CC1.O=C(O)C(O)C(O)C(=O)O,98
4,Cc1cc(S(=O)(=O)N2CCCCC(c3ccc(C(F)(F)F)cc3)=N2)c(Cl)cc1Cl,17
5,Cc1ccccc1C1CCN(C2CCC(NC(=O)/C=C/c3cccc(Cl)c3Cl)CC2)CC1 (stereo not given),74
6,CCCCCCNc1cc(C)nc(NC(=N)Nc2cccc(C(F)(F)F)c2)n1,44
7,Cl.Oc1ccc(-c2cc(COc3ccccc3C(F)(F)F)c(C3=CCNCC3)cc2COc2ccccc2C(F)(F)F)cc1,18
8,Br.N=C1c2ccccc2CN1CC(=O)c1ccc(Cl)c(Cl)c1,1
9,COc1c(C)[nH]c(C)c(-c2ccc(Oc3cccc(C(F)(F)F)c3)cc2)c1=O,40
10,CCCc1ccc(C2CCN(CCCCNC(=O)c3ccc(NC(=O)c4ccc(Cl)cc4)cc3)CC2)cc1,39
11,Cc1cc(N[C@@H](CC(C)C)C(=O)NCCOc2ccccc2)nc(NCC2CCCCC2)n1.O=C(O)C(F)(F)F,24
12,COc1ccccc1CCNc1nc(C)cc(N[C@@H](CC(C)C)C(=O)Nc2ccccc2)n1.O=C(O)C(F)(F)F,16
13,COc1ccc2nccc([C@@H](O)CN3CCC(NCc4ccc(OC)c(NC=O)c4)CC3)c2c1,0
14,O=C(Nc1cccc(CN2CCCN(Cc3ccc(O)cc3)CC2)c1)c1ccc(Br)cc1.O=C(O)C(F)(F)F,19
15,COC(=O)COc1cc(C(=O)NCCCCN2CCC(c3ccc4c(c3OC)CCCC4)CC2)ccc1-c1ccc(Cl)cc1,32
16,COc1ccc(CCN(C)CCOc2ccc(NC(=O)c3cccc4cc5ccccc5nc34)cc2)cc1OC,37
17,COc1cccc(CNC[C@@H](O)[C@H](Cc2ccccc2)NC(=O)c2cc(N3CCCC3=O)c3[nH]cc(C(C)C)c3c2)c1,5
18,CC(C)=CCN1CCC(C(=O)Nc2ccc(-c3nc4ccccc4[nH]3)cc2)CC1,0
19,CCCCCCN(CCCCCC)CC(O)c1cc(-c2ccc(Cl)cc2)nc2c(C)cc(C)cc12 (stereo not given),27
20,CC(C)CCN1CCCN(Cc2cccc(NC(=O)c3ccc(-c4ccccc4)cc3)c2)CC1.O=C(O)C(F)(F)F,27
21,COCCOc1cc(C)c(C2CCN(CCCCNC(=O)c3ccc(NC(=O)c4ccc(Cl)cc4)cc3)CC2)cc1C,15
22,COc1ccc2ncc(F)c(CCN3CC4CCCC4(CNCc4ccc5c(n4)NC(=O)CS5)C3)c2n1.Cl (stereo not given),18
23,O=C(Nc1nc(-c2cc(F)ccc2F)cs1)c1cncc(Br)c1,16
24,Cl.FC(F)(F)c1ccccc1OCc1cc(-c2ccncc2)c(COc2ccccc2C(F)(F)F)cc1C1=CCNCC1,31
25,CCCNC(=O)Nc1ccc(N(C)c2ccnc(NC3CC3)n2)cc1,28
26,CCCC(CNCc1cccc(OC(F)(F)C(F)F)c1)CNc1cc(=O)c2ccccc2[nH]1 (stereo not given),0
27,N#Cc1cccc(NC(=O)Nc2cccc(-c3ccc(-c4nc5cc(C(F)(F)F)ccc5[nH]4)cc3)c2)c1,54
28,CCOC(=O)N/N=C/[C@H](CCc1ccccc1)NC(=O)[C@H](CC(C)C)NC(=O)c1cc2cccc(OC)c2o1,3
29,CC(C)(CN)c1nc(-c2ccc(Br)c(O)c2)c(-c2ccncc2)[nH]1.Cl,31
30,CC(C)(C)c1ccc2[nH]c(-c3ccc(C(=O)NC4CCN(Cc5ccccc5)CC4)s3)nc2c1,24
